What all share (assay): NCI-60 one-dose screen, 48 h (100 = growth as untreated, 0 = no growth, -100 = all killed)
One experiment has as its system SK-MEL-2 melanoma. The following applies: 10 µM unless noted.
The next experiment has as its system EKVX NSCLC. Particulars: 10 µM unless noted.
For the next experiment, the system named is SN12C renal. The following applies: 10 µM unless noted.
Another experiment relates to UO-31 renal. The following applies: 10 µM unless noted.
A further experiment has as its system TK-10 renal. The following applies: 10 µM unless noted.
The next experiment has as its system ACHN renal. Particulars: 10 µM unless noted.
The next experiment has as its system CAKI-1 renal. Particulars: 10 µM unless noted.
For the next experiment, the system named is A498 renal. The following applies: 10 µM unless noted.
In a further experiment the test system is CCRF-CEM leukemia. Particulars: 10 µM unless noted.
A further experiment concerns MOLT-4 leukemia. Particulars: 10 µM unless noted.
Another experiment concerns SR leukemia. The following applies: 10 µM unless noted.
For a further experiment, the system named is RPMI-8226 leukemia. The following applies: 10 µM unless noted.
Another experiment concerns OVCAR-8 ovarian. Particulars: 10 µM unless noted.
A further experiment deals with OVCAR-5 ovarian. Particulars: 10 µM unless noted.
The subject of a further experiment is OVCAR-4 ovarian. Particulars: 10 µM.
For a further experiment, the system named is IGROV1 ovarian. The following applies: 10 µM unless noted.
The next experiment relates to OVCAR-3 ovarian. Particulars: 10 µM unless noted.
For another experiment, the system named is HS 578T breast. The following applies: 10 µM unless noted.
In the next experiment the test system is NCI/ADR-RES ovarian. Particulars: 10 µM unless noted.

This is part of a sample that, as a whole, favours compounds with a hit. Of some 83,000 tested, about 20% had one in any assay.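 Cells were grown in 96-well plates and exposed to the test compound at a single concentration for 48 hours; results are reported as percent growth, with values below 10 considered active.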 A number with no mark means an inactive call. Calls of active or inactive are those of the source.

As for `CCCCCCSc1ncnc2nc[nH]c12`, the growth was 105% in the experiment with SK-MEL-2 melanoma; 83.6% in the experiment on EKVX NSCLC; 92.4% in the experiment on SN12C renal; 64.7% in the experiment on UO-31 renal; 103% in the experiment with TK-10 renal; 96.8% with ACHN renal. Besides, the growth with CAKI-1 renal was 95.9%; in the experiment on A498 renal, 95.2%; with CCRF-CEM leukemia, 101%; with MOLT-4 leukemia it was 84.7%; in the experiment on SR leukemia, 85.2%; in the experiment on RPMI-8226 leukemia, 84.8%. Besides, the growth in the experiment on OVCAR-8 ovarian is 95.5%; with OVCAR-5 ovarian it was 98.9%; with OVCAR-4 ovarian it was 88.4%; in the experiment with IGROV1 ovarian, 82.6%; in the experiment on OVCAR-3 ovarian, 103%; in the experiment with HS 578T breast it was 102%. The growth with NCI/ADR-RES ovarian was 91.3%.

Turning to `CC(C)CCSc1nc(N)nc2nc[nH]c12`, the growth was 109% in the experiment with SK-MEL-2 melanoma; 109% in the experiment with EKVX NSCLC; 92.8% in the experiment on SN12C renal; 86.1% in the experiment on UO-31 renal; 154% in the experiment on TK-10 renal; 91.5% in the experiment on ACHN renal. Besides, the growth with CAKI-1 renal was 108%; with A498 renal, 116%; in the experiment with CCRF-CEM leukemia, 102%; in the experiment on MOLT-4 leukemia, 116%; in the experiment on SR leukemia it was 89.8%; in the experiment with RPMI-8226 leukemia, 94.6%. Also, the growth is 94.1% with OVCAR-8 ovarian; 107% in the experiment on OVCAR-5 ovarian; 112% with OVCAR-4 ovarian; 79.9% with IGROV1 ovarian; 103% with OVCAR-3 ovarian; 122% in the experiment on HS 578T breast. Further, the growth with NCI/ADR-RES ovarian is 104%.

Take `COc1ccc2c(c1)c(-c1noc(C(=O)c3cn(C)c4ncc(Br)cc34)n1)cn2C`: the growth with SK-MEL-2 melanoma was 97.4%; in the experiment with EKVX NSCLC, 75.4%; in the experiment with SN12C renal, 77.6%; in the experiment with UO-31 renal, 70.5%; with TK-10 renal, 21.8%; in the experiment on ACHN renal, 39.8%. The growth in the experiment with CAKI-1 renal was 68.9%; with A498 renal, 48.5%; in the experiment on CCRF-CEM leukemia it was 56.9%; in the experiment on MOLT-4 leukemia it was 77.2%; in the experiment on SR leukemia, 64%; with RPMI-8226 leukemia it was 62.2%. Moreover, the growth in the experiment on OVCAR-8 ovarian is 74.4%; in the experiment with OVCAR-5 ovarian it was 80.4%; with OVCAR-4 ovarian, 42.9%; in the experiment on IGROV1 ovarian it was 54.3%; in the experiment on OVCAR-3 ovarian, 30.5%; in the experiment with HS 578T breast, 27.8%. Further, the growth with NCI/ADR-RES ovarian is 59.7%.

As for `CC1=CC[C@@H]2C(C)(C)C(=O)CC[C@@]2(C)[C@@H]1COc1ccc2ccc(=O)oc2c1`, the growth in the experiment on SK-MEL-2 melanoma is 77%; with EKVX NSCLC, 71.4%; in the experiment with SN12C renal it was 76.1%; in the experiment on UO-31 renal, 39%; with TK-10 renal it was 82%; in the experiment with ACHN renal, 74.2%. The growth in the experiment with CAKI-1 renal is 47.3%; in the experiment on A498 renal, 75.3%; in the experiment on CCRF-CEM leukemia it was 61.9%; with MOLT-4 leukemia, 39.1%; in the experiment on SR leukemia, 77.9%; in the experiment on RPMI-8226 leukemia, 45.9%. In addition, the growth in the experiment on OVCAR-8 ovarian was 51.1%; in the experiment on OVCAR-5 ovarian, 98%; in the experiment on OVCAR-4 ovarian, 23.1%; in the experiment on IGROV1 ovarian it was 77.9%; in the experiment on OVCAR-3 ovarian it was 72.5%; in the experiment on HS 578T breast, 77.6%. The growth in the experiment with NCI/ADR-RES ovarian is 28.4%.

As to `Cc1cccc(C[C@H](NC(=O)Nc2ccc(C)cc2F)C(=O)N[C@@H]2C(=O)N3C[C@H](O)C[C@H]3C(=O)N3CCN(C)C[C@H]3C(=O)N[C@@H](C)C(=O)N3C[C@H](C)C[C@H]3C(=O)O[C@H]2C)c1`, the growth was 39.9% in the experiment with SK-MEL-2 melanoma; 69.6% in the experiment with EKVX NSCLC; 21.5% with SN12C renal; 93% with UO-31 renal; 94.1% with TK-10 renal; 106% with ACHN renal. Also, the growth with CAKI-1 renal is 82.1%; with A498 renal, 32.8%; in the experiment on CCRF-CEM leukemia, 62.5%; with MOLT-4 leukemia, 40.4%; in the experiment on SR leukemia it was 34.5%; in the experiment with RPMI-8226 leukemia, 28.2%. The growth in the experiment with OVCAR-8 ovarian was 50.8%; in the experiment with OVCAR-5 ovarian, 42.7%; in the experiment with OVCAR-4 ovarian, 12.9%; in the experiment on IGROV1 ovarian it was 52.3%; with OVCAR-3 ovarian it was 24.4%; with HS 578T breast it was 50.8%. The growth in the experiment on NCI/ADR-RES ovarian was 114%.

Turning to `NS(=O)(=O)c1ccc(CCN2C(=O)/C(=C\c3ccccc3)C=C2c2ccc(Cl)cc2)cc1`, the growth is 102% in the experiment with SK-MEL-2 melanoma; 88.5% with EKVX NSCLC; 90.6% with SN12C renal; 65.8% with UO-31 renal; 113% with TK-10 renal; 97% in the experiment on ACHN renal. Moreover, the growth in the experiment on CAKI-1 renal was 65.1%; in the experiment with A498 renal, 65.6%; in the experiment on CCRF-CEM leukemia, 101%; in the experiment with MOLT-4 leukemia, 94.8%; in the experiment with SR leukemia it was 103%; in the experiment on RPMI-8226 leukemia, 98.3%. Further, the growth is 98.2% in the experiment on OVCAR-8 ovarian; 99.4% in the experiment with OVCAR-5 ovarian; 95.4% in the experiment with OVCAR-4 ovarian; 91.9% in the experiment with IGROV1 ovarian; 96.9% with OVCAR-3 ovarian; 93.9% in the experiment on HS 578T breast. Moreover, in the experiment with NCI/ADR-RES ovarian, the growth is 107%.

For the molecule `Cn1cc(-c2nnc(-c3ccccc3)s2)c2cc(Br)cnc21`, the growth in the experiment with SK-MEL-2 melanoma is 100%; in the experiment on EKVX NSCLC, 62.6%; with SN12C renal, 90.1%; with UO-31 renal it was 61.5%; in the experiment with TK-10 renal, 88.2%; in the experiment on ACHN renal it was 66.7%. The growth in the experiment with CAKI-1 renal is 53%; in the experiment with A498 renal it was 60.2%; with CCRF-CEM leukemia it was -12.6% (active); in the experiment on MOLT-4 leukemia it was 83.4%; with SR leukemia it was 90.7%; with RPMI-8226 leukemia it was 85.8%. For the same molecule, the growth is 94.4% in the experiment with OVCAR-8 ovarian; 94.9% in the experiment with OVCAR-5 ovarian; 68% in the experiment on OVCAR-4 ovarian; 43.7% in the experiment with IGROV1 ovarian; 84.5% with OVCAR-3 ovarian; 79.9% in the experiment on HS 578T breast. The growth with NCI/ADR-RES ovarian was 90.4%.

In the case of `CSc1nc2c(c(=O)n1C)C1(C(=O)N(Cc3ccccc3)c3ccccc31)c1c(nc(SC)n(C)c1=O)N2`, the growth was 80.8% in the experiment with SK-MEL-2 melanoma; 100% in the experiment with EKVX NSCLC; 95.1% in the experiment on SN12C renal; 73.9% in the experiment on UO-31 renal; 113% with TK-10 renal; 77.5% with ACHN renal. For the same molecule, the growth in the experiment with CAKI-1 renal is 103%; in the experiment on A498 renal it was 72.6%; in the experiment on CCRF-CEM leukemia, 98.8%; with MOLT-4 leukemia, 99.9%; in the experiment with SR leukemia it was 104%; with RPMI-8226 leukemia, 59.2%. Besides, the growth with OVCAR-8 ovarian was 85.5%; in the experiment with OVCAR-5 ovarian it was 102%; with OVCAR-4 ovarian, 99.5%; in the experiment on IGROV1 ovarian it was 98%; in the experiment with OVCAR-3 ovarian it was 75.2%; in the experiment on HS 578T breast it was 97.9%. The growth in the experiment with NCI/ADR-RES ovarian was 95.2%.
